Source: PubChem BioAssay (Broad Institute)
In the library only some 1.2% were active in any assay of this set; here they are far more common.
FadD28 FP inh – inhibitors of Mycobacterium tuberculosis FadD28 bisubstrate binding. FadD28 bisubstrate probe binding, fluorescence polarization. inhibition, % at 12.5 µM. 0.22% of 360,000 active; in the data active = inhibition above about 8.5%, passing the limit was not always enough
TcdB GH inh – inhibitors of Clostridioides difficile toxin B glycohydrolase. TcdB glycohydrolase enzymatic assay, plate reader. inhibition, % at 9.99 µM. P18177. AID 652162. 0.24% of 350,000 active; in the data active = inhibition above about 10%
Target sequence (P18177 whole entry, looked up): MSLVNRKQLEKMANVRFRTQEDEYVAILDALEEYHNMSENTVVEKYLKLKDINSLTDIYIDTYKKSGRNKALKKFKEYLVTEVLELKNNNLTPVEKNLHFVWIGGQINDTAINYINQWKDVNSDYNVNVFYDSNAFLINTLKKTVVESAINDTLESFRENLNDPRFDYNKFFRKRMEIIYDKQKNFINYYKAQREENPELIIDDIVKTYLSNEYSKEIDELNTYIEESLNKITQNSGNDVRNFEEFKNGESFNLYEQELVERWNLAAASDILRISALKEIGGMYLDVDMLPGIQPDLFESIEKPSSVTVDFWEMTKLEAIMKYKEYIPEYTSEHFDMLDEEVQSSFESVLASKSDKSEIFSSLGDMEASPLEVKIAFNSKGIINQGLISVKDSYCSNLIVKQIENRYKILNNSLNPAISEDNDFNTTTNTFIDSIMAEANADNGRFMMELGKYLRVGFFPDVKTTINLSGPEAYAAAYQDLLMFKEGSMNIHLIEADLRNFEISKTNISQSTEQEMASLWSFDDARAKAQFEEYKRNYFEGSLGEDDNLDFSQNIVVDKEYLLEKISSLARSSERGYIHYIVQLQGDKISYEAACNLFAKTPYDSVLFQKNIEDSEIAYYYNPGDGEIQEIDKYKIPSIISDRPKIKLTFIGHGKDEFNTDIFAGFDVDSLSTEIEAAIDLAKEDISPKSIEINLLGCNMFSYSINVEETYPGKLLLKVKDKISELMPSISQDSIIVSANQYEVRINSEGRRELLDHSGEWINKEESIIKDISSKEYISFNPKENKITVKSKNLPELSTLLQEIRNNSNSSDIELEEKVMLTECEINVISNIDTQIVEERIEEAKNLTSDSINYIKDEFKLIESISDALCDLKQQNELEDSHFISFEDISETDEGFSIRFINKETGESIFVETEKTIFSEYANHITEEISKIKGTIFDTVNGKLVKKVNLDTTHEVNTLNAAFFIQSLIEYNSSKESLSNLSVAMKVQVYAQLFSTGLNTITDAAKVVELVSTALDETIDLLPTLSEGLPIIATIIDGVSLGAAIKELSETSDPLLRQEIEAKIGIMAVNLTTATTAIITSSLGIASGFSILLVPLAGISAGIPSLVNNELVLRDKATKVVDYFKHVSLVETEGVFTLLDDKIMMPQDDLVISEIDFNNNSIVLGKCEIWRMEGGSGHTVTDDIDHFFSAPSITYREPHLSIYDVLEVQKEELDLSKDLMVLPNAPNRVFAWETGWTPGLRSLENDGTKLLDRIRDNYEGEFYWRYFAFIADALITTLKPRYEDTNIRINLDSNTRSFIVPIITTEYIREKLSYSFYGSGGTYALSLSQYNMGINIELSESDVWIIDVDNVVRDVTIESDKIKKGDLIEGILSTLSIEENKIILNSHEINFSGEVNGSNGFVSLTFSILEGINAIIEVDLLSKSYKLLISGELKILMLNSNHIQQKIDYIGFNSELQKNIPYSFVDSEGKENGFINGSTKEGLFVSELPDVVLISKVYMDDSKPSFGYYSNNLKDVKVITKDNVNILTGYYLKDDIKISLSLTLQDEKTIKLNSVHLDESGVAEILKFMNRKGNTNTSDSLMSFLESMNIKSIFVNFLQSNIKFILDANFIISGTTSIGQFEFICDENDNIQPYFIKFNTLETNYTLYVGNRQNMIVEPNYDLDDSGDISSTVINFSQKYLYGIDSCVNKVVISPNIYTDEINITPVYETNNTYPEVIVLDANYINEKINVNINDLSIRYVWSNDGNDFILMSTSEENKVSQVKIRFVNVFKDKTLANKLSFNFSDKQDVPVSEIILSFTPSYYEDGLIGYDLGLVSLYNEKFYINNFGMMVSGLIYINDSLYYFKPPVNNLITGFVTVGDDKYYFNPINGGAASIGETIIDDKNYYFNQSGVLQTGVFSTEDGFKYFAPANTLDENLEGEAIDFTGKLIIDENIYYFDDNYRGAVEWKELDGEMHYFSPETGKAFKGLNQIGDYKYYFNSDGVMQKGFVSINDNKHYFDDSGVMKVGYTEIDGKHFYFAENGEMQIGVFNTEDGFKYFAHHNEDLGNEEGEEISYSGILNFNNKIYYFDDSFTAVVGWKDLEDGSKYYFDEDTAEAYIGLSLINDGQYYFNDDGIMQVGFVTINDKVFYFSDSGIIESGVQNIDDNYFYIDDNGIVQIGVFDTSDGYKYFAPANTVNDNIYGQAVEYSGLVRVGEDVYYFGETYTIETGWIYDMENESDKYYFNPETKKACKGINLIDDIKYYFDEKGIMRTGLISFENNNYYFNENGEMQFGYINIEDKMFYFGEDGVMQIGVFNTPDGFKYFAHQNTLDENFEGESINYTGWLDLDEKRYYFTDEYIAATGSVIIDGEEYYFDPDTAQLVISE
Mtb BioA inh – blocks M. tuberculosis BioA enzyme activity; inhibition, % at 9.99 µM; purified M. tuberculosis BioA enzyme, plate reader; 0.096% of 360,000 active; in the data active = inhibition above about 40%
Y pestis TopoI – blocks Yersinia pestis topoisomerase I activity | Y. pestis Topo-I cleavage product accumulation, plate reader | activity, % at 10 µM | 0.064% of 360,000 active | AID 504884; in the data active = activity above about 50%, passing the limit was not always enough
PfHsp40 rescue – compounds rescuing yeast from Plasmodium falciparum HSP40 toxicity. S. cerevisiae expressing PfHsp40, growth rescue, ATP luminescence. growth rescue, % at 12.5 µM. 0.68% of 340,000 active. AID 504582; in the data active = growth rescue above about 28%, passing the limit was not always enough;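 also: yeast W303a lacking pdr1 and pdr3 grown in galactose medium; growth measured after three days at 30 °C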
PrP 5UTR inh – inhibition of PrP 5' UTR reporter expression. cell-based PrP 5' UTR mRNA reporter, plate reader. inhibition, % (no concentration beside the values). 0.35% of 340,000 active; in the data active = inhibition above about 52%; also: 0 = median of the neutral control wells
Starred values were filed as active, the others as inactive.

CNC(=O)Nc1cccc(-c2cc(-c3c(Cl)cccc3Cl)no2)c1 was read as FadD28 FP inh -22.9, TcdB GH inh -3.5, Y pestis TopoI -0.2, PfHsp40 rescue 0.0 and PrP 5UTR inh 3.7.
`C[C@H]1COC2=C1C(=O)C(=O)c1c2ccc2c1CCCC2(C)C` gave FadD28 FP inh 5.7, Mtb BioA inh 2.2, Y pestis TopoI -2.4, PfHsp40 rescue 71.8* and PrP 5UTR inh -37.9.
For O=C(/C=C/c1ccccc1[N+](=O)[O-])c1ccccc1Br the results were FadD28 FP inh -3.2, TcdB GH inh 0.5, Mtb BioA inh 3.7, Y pestis TopoI -6.5, PfHsp40 rescue 59.9* and PrP 5UTR inh -20.1.
O=C(Nc1ccc2c(c1)[C@H]1C[C@H](CC(=O)N3CCCCC3)O[C@@H](CO)[C@H]1O2)NC1CCCC1 was read as TcdB GH inh 0.5 and Mtb BioA inh -1.7.
`O=C1C(=O)N(CCN2CCOCC2)C(c2ccccn2)/C1=C(/O)c1ccc(F)cc1` (stereo not given) gave FadD28 FP inh -2.6, Mtb BioA inh 0.2, Y pestis TopoI -5.4, PfHsp40 rescue 54.9* and PrP 5UTR inh -20.4.
`COc1ccc(CSCCNC(=S)Nc2ccccc2)cc1Cl` gave FadD28 FP inh -9.2, TcdB GH inh -0.6, Y pestis TopoI 16.1, PfHsp40 rescue 44.8* and PrP 5UTR inh -25.1.
Screening Cc1cc(SC#N)cc(C)c1NC(=O)CCl returned FadD28 FP inh -4.7, Y pestis TopoI 5.7, PfHsp40 rescue 17.2 and PrP 5UTR inh -25.4.
`O=C(O)c1cc(-c2ccc(/C=C3/SC(=S)N(Cc4ccccc4)C3=O)o2)ccc1Cl` gave FadD28 FP inh 27.9*, TcdB GH inh -0.8, Mtb BioA inh -0.4, Y pestis TopoI -8.3, PfHsp40 rescue 0.2 and PrP 5UTR inh -19.9.
Screening Cc1cccc(Nc2nc(N)c([N+](=O)[O-])c(N3CCCC(C)C3)n2)c1 (stereo not given) returned FadD28 FP inh -5.7, Y pestis TopoI 27.0, PfHsp40 rescue 165.8* and PrP 5UTR inh -17.7.
For CCCCN(CCCC)c1ncnc2nc[nH]c12 the results were FadD28 FP inh -3.1, TcdB GH inh 1.3, Y pestis TopoI 13.0, PfHsp40 rescue 137.8* and PrP 5UTR inh 9.5.
`O=C(O)c1nn(CCOc2cccc(Br)c2)c(=O)c2ccccc12` gave FadD28 FP inh -0.7, TcdB GH inh -4.0, Mtb BioA inh 0.6, Y pestis TopoI 52.3*, PfHsp40 rescue 3.9 and PrP 5UTR inh -12.7.
Cc1ccc(S(=O)(=O)Oc2cccc(/C=N/n3cnnc3)c2)cc1 was read as FadD28 FP inh -5.4, TcdB GH inh 10.5*, Y pestis TopoI -2.7, PfHsp40 rescue 0.2 and PrP 5UTR inh -4.1.
CCC(C)Sc1cccc(-c2nc3cnccn3c2NC2CCCCC2)c1 (stereo not given) was read as FadD28 FP inh -5.5, TcdB GH inh -0.4, Mtb BioA inh 0.4, Y pestis TopoI 19.2, PfHsp40 rescue 40.0* and PrP 5UTR inh -16.4.
For O=C(C[C@H]1C[C@@H]2c3cc(NC(=O)Nc4ccccc4F)ccc3O[C@@H]2[C@@H](CO)O1)NCc1cc(F)ccc1F the results were TcdB GH inh 0.3 and Mtb BioA inh -0.2.
Screening S=C(NCCSCc1ccc(Cl)c(Cl)c1)Nc1ccccc1 returned FadD28 FP inh -2.9, Mtb BioA inh 3.7, Y pestis TopoI 0.9, PfHsp40 rescue 1.3 and PrP 5UTR inh -7.2.
C[C@@H]1CN([C@@H](C)CO)C(=O)c2cc(C#Cc3cccnc3)cnc2O[C@@H]1CN(C)C(=O)CN(C)C was read as Mtb BioA inh 0.5.
O=C(NC1Cc2ccccc2C1)[C@H]1[C@H](CO)[C@H]2Cn3c(cccc3=O)[C@@H]1N2Cc1ccccc1F was read as Mtb BioA inh 1.1.
O=C(O)CSc1nc(-c2ccc(Cl)cc2)nc2c1oc1ccccc12 was read as FadD28 FP inh -24.0, TcdB GH inh 0.3, Mtb BioA inh 7.5, Y pestis TopoI 8.6, PfHsp40 rescue 348.3* and PrP 5UTR inh -37.8.
Screening O=C(N/N=C/c1ccc[nH]1)c1cc2ccccc2cc1O returned FadD28 FP inh 0.9, TcdB GH inh 1.5, Mtb BioA inh 1.1, Y pestis TopoI -8.0, PfHsp40 rescue 2.8 and PrP 5UTR inh -50.8.
Screening C[C@H]1CN([C@@H](C)CO)C(=O)c2cc(C#CCN(C)C)cnc2O[C@@H]1CN(C)C(=O)CN1CCOCC1 returned TcdB GH inh 0.8 and Mtb BioA inh 6.5.
Screening COc1ccc(-c2ccc([C@H]3[C@@H](CO)N4C(=O)CN(C(=O)C5CCCC5)C[C@H]34)cc2)cc1 returned TcdB GH inh 0.7.
`C[C@@H]1CN([C@H](C)CO)C(=O)CCCn2nncc2CO[C@@H]1CN(C)Cc1cccc(C(=O)O)c1` gave TcdB GH inh 1.0 and Mtb BioA inh -1.1.
N/C(=N\N=C\c1ccc(O)cc1)c1nonc1N was read as FadD28 FP inh -1.9, TcdB GH inh 28.4*, Y pestis TopoI 3.6, PfHsp40 rescue -1.2 and PrP 5UTR inh -103.2.
CC(C)CC(=O)/C(=C/c1ccc(N(C)C)cc1)n1cncn1 was read as FadD28 FP inh -0.1, TcdB GH inh -0.2, Mtb BioA inh 1.6, Y pestis TopoI -2.8, PfHsp40 rescue -1.2 and PrP 5UTR inh -3.3.
COc1cccc(NC(=O)Nc2nc(SC(C)(C)C)ns2)c1 was read as FadD28 FP inh 21.4*, TcdB GH inh -0.9, Mtb BioA inh 4.9, Y pestis TopoI -7.6, PfHsp40 rescue 1.0 and PrP 5UTR inh -40.2.
`COc1ccc(O)c(C(=O)CC(=O)c2ccccc2C)c1` gave FadD28 FP inh 0.0, TcdB GH inh 1.0, Mtb BioA inh 2.0, Y pestis TopoI -9.9, PfHsp40 rescue 314.2* and PrP 5UTR inh -82.4.
Screening CN(C)S(=O)(=O)c1cccc(NC(=S)NC(=O)c2ccco2)c1 returned FadD28 FP inh -3.5, TcdB GH inh -1.4, Mtb BioA inh 0.6, Y pestis TopoI 0.1, PfHsp40 rescue -3.2 and PrP 5UTR inh -36.5.
For CCCOc1ccc(N2C(=O)CC(N3CCC(C(=O)OCC)CC3)C2=O)cc1 (stereo not given) the results were FadD28 FP inh -2.8, Mtb BioA inh -0.8, Y pestis TopoI -6.3, PfHsp40 rescue 522.9* and PrP 5UTR inh -14.7.
For O=C(CCSc1nnc(-c2ccncc2)o1)Nc1ccc(Cl)cc1 the results were FadD28 FP inh -2.3, Mtb BioA inh -0.6, Y pestis TopoI 1.1, PfHsp40 rescue 197.0* and PrP 5UTR inh -12.8.
`O=[N+]([O-])c1nn(-c2ccc3c(c2)OCCO3)n(O)c1=Nc1ccc(Cl)cc1` gave FadD28 FP inh -3.3, TcdB GH inh 0.9, Mtb BioA inh -1.1, Y pestis TopoI 0.6, PfHsp40 rescue 0.4 and PrP 5UTR inh 14.1.
